Test results taken from PubChem BioAssay AID687031 (Broad Institute, 2013).
The whole screen tested about 1,400 compounds, of which about 50 (4%) were called active.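 How the source made its calls: active means fitted curve reaches 30% CPE protection at or below the top valid dose, with every test run called active; inconclusive means test runs disagree, some active and some not; inactive means every test run inactive, including effects in the wrong direction.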 Only a sample is shown. Entries with a potency or affinity are not part of this list.

test: antiviral rescue of DENV2-infected BHK-21 cells – cell-based, ATP luminescence, cherry-pick, dose response (AID 687031); conditions: BHK-21 DENV2 CPE protection, 5 d; series mostly up to 19.5 µM; CPE protection (higher = active): at the top concentration;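 further: 0% = infected DMSO wells and 100% = uninfected cell wells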

CPE protection (higher = active), inactive:
COc1ccc(C(CCN2CCOCC2)c2c(OC)cc(OC)c3c(C)cc(=O)oc23)cc1 (stereo not drawn) 27.1%
CN1C[C@@H]2[C@@H]3C(=O)N(Cc4ccccc4)C(=O)[C@@H]3[C@](C)(C1=O)N2C(=O)c1ccc(C(C)(C)C)cc1 8.78%
Cc1ccc(S(=O)(=O)N2CCN(C(=O)COC(=O)Cc3ccc(Cl)cc3)CC2)c(C)c1 -8.53%
O=C(c1ccccc1Cc1ccccc1)N1CCN(S(=O)(=O)c2ccccc2)CC1 0.551%
O=C1[C@@H](Oc2ccccc2)[C@@H](c2ccncc2)N1c1ccncc1 -3.03%
Cc1ccc2ccc(C(Nc3ccccc3)c3ccccc3)c(O)c2n1 (stereo not drawn) -6.24%
Cc1ccc(CNC(=O)C2CCC(=O)N(CCc3ccccn3)C2)s1 (stereo not drawn) -1.35%
Cc1cccc(N2CCN(C(C(=O)NCc3ccccc3)c3ccc(F)cc3)CC2)c1C (stereo not drawn) -8.34%
CC1(C)CC(=O)N(CC(=O)O)c2ccccc2S1(=O)=O -20.4%
CCNC(=O)C[C@H]1CC[C@@H]2[C@H](COC[C@H](O)CN2Cc2ccc(Cl)c(Cl)c2)O1 12.1%
Cc1noc(C)c1S(=O)(=O)Nc1ccc2c(c1)C(=O)N([C@H](C)CO)C[C@H](C)[C@H](CN(C)C(=O)Nc1ccccc1)OCCCC[C@@H](C)O2 7.27%
Cc1noc(C)c1S(=O)(=O)Nc1ccc2c(c1)C(=O)N([C@@H](C)CO)C[C@@H](C)[C@@H](CN(C)C(=O)Nc1ccccc1)OCCCC[C@@H](C)O2 34% [at 10 µM]
CNc1cc(-c2ccc(O)cc2C)ncn1 -18%
O=C(C1CCOCC1)N1CC[C@@H]2[C@H]1c1cc(-c3cccc(F)c3)ccc1N[C@@H]2CO -4.08%
O=C(C1CC1)N1CC[C@@H]2[C@H]1c1cc(-c3ccc(F)cc3)ccc1N[C@@H]2CO 19.9%
Cc1ccc(S(=O)(=O)c2nnn3c2nc(N2CCOCC2)c2ccccc23)cc1C 18.2%
CCCN(CC(=O)Nc1ccccc1C)C(=O)C1CCN(S(=O)(=O)c2ccc(C)c(C)c2)CC1 6.3%
O=C(NCc1ccccn1)C(=O)NCC1OCCN1S(=O)(=O)c1ccc(Br)cc1 (stereo not drawn) -4.64%
CCC(C)(C)C1CCc2[nH]nc(C(=O)NCc3ccccn3)c2C1 (stereo not drawn) 13.8% [at 10 µM]
COc1ccc(CN(C)C[C@H]2OCCCC[C@@H](C)Oc3ccc(NC(=O)NC(C)C)cc3C(=O)N([C@H](C)CO)C[C@H]2C)cc1 13.6% [at 21 µM]
CN1c2ccc(-c3cccc(F)c3)cc2[C@H]2[C@H](CCN2C(=O)Cc2cccnc2)[C@H]1CO -9.94%
O=C(C1CCOCC1)N1C[C@@H]2[C@H](c3ccccc31)[C@H](CO)N2C(=O)c1ccccc1 -12.7%
CC(C)NC(=O)N1C[C@H]2[C@@H](c3ccccc31)[C@@H](CO)N2C(=O)c1ccccn1 6.1%
COc1ccc2ccccc2c1/C=N/NC(=O)c1ccccc1F 3.87%
Cc1ccccc1S(=O)(=O)N1CC[C@H]2[C@@H](CO)N(C)c3ccc(Br)cc3[C@H]21 2.06%
CCOc1ccc2[nH]c3ncccc3c(=O)c2c1 -4.21%
CC1(C(=O)NCc2cccs2)Cc2c(-c3cccc(C(F)(F)F)c3)ccnc2O1 (stereo not drawn) 17%
CCc1nnc(NC(=O)c2ccc(F)c(S(=O)(=O)N3CCCCC3)c2)s1 -19.2%
O=C(C[C@H]1C[C@@H]2c3cc(NC(=O)CC4CC4)ccc3O[C@@H]2[C@H](CO)O1)NCc1ccccc1 -5.22%
CN(C)CC(=O)Nc1ccc2c(c1)[C@H]1C[C@H](CC(=O)NC3CCCCC3)O[C@@H](CO)[C@H]1O2 0.976%
Cc1ccc(NCC(=O)N/N=C/c2cccc(Br)c2)cc1 7.97%
CCCCCC(=O)N1C[C@@H](n2cc(C3CC3)nn2)[C@H](O)C[C@@H]1c1ccccc1 -7.51%
Cc1ccccc1CN1C(=O)CN(S(C)(=O)=O)CC1(C)C(=O)NCc1ccccc1 (stereo not drawn) -24.2%
CC(=O)Nc1cccc(C(=O)OC(C)C(=O)NC(=O)NC2CCCCC2)c1 (stereo not drawn) -3.28%
COCCNC(=O)C1CCC(CNS(=O)(=O)c2ccc(F)cc2)CC1 (stereo not drawn) -10.5%
CCOC(=O)C1=C(C)NC(=O)NC1c1ccc(N(C)C)cc1 (stereo not drawn) -0.681%
N#C[C@@H]1[C@H](c2ccc(-c3ccccc3F)cc2)[C@H](CO)N1C(=O)C1CC1 -0.808% [at 21 µM]
CCN(CC(=O)Nc1c(F)cccc1F)C(=O)C1CCN(S(=O)(=O)c2ccc(F)cc2)CC1 -5.16%
Cc1ccc(S(=O)(=O)N2CCOCC2)cc1NC(=O)CN(C)CC(=O)Nc1cccc(F)c1 -5.13%
COc1ccc(-c2cc(C(=O)NCCCN3CCCC3=O)c3ccccc3n2)cc1 -27.2%
CSc1cccc(NC(=O)CC2Oc3ccccc3NC2=O)c1 (stereo not drawn) -0.118%
CCOc1ccc(N(CC(=O)NC2CCCC(C)C2C)S(=O)(=O)c2c(C)noc2C)cc1 (stereo not drawn) -13.2%
Cn1c(=O)c2[nH]c(CCCCc3nc4ccccc4[nH]3)nc2n(C)c1=O 6.76%
COc1ccc(CC(N)c2csc(NC(=O)c3ccc(OC)cc3)n2)cc1 (stereo not drawn) -8.87%
Nc1ccc(CC(N)c2csc(Nc3cc(Oc4ccccc4)ncn3)n2)cc1 (stereo not drawn) -9.32%
CC(C)SCc1cc(N2CCCC2)nc(-c2ccccc2)n1 -9.75%
COc1ccccc1-c1noc2c1C(=O)N(Cc1cn(Cc3ccccc3)nn1)CC2 6.91%
COc1ccc2ccccc2c1-c1sc(Nc2ccccc2)n[n+]1-c1ccc(F)cc1 -20%
CNC[C@@H]1OCCCC[C@H](C)Oc2ccc(NS(=O)(=O)c3c(C)noc3C)cc2C(=O)N([C@@H](C)CO)C[C@@H]1C 4.03%
CC1CCCCC12NC(=O)N(CC(=O)NCc1cccs1)C2=O (stereo not drawn) 2.88%
O=C(NCc1cccs1)c1cccc(Nc2nc3ccc(Br)cc3[nH]2)c1 -1.49%
CN(Cc1ccccc1)CC1CCCN(CCc2ccccc2F)C1 (stereo not drawn) 3.08%
CC(C)Cc1ccc(C(C)C(N)=NCCc2ccccc2)cc1 (stereo not drawn) 21.7%
CCN(C)C1CN(Cc2cn(Cc3ccc(F)cc3)nn2)S(=O)(=O)C1 (stereo not drawn) -3.5%
CCOc1ccc(Oc2nc(NCC(C)C)nc(OC)n2)nn1 -24.7%
O=C(NC(C(=O)N1CCCC1C(=O)NC1CCCC1)c1ccccc1)c1cccs1 (stereo not drawn) -11.5%
NS(=O)(=O)c1ccc(CCNC(=O)C2CCCN2C(=O)c2cccs2)cc1 (stereo not drawn) -11.5%
CCC(=O)N1CC2(C1)CN(C(=O)Nc1ccc(F)cc1)[C@H](CO)c1c2c2ccc(OC)cc2n1C 5.8%
Cc1ccc(-c2nc(N3CCN(C)CC3)c3ccccc3n2)cc1 12.5%
COc1ccc(/C=N/NC(=O)c2nc(-c3ccccc3)n(-c3ccccc3)n2)cc1OC 6.48%
CCCNC(=O)C[C@H]1CC[C@@H]2[C@H](COC[C@H](O)CN2C(=O)CC)O1 36.8%
CCNC(=O)C[C@H]1CC[C@H]2[C@@H](COC[C@H](O)CN2C(=O)c2cccnc2)O1 24.6%
Cc1ccc(SCCN2CCC(NC(=O)OCc3ccccc3)CCC2=O)cc1 (stereo not drawn) -8.36%
Cc1ccc(S(=O)(=O)Nc2ccc3c(c2)C(=O)N([C@@H](C)CO)C[C@@H](C)[C@H](CN(C)S(=O)(=O)c2ccc(Cl)cc2)OCCCC[C@@H](C)O3)cc1 -29.8%
CCc1cc(=O)oc2cc(OCC(=O)NC3CC(C)(C)NC(C)(C)C3)ccc12 3.18%
Cc1cc(OCC(=O)NC2CC(C)(C)NC(C)(C)C2)c(C)cc1Br -5.56%
CC1(C(=O)NCc2ccccc2)CN(S(C)(=O)=O)CC(=O)N1CCc1ccc(O)cc1 (stereo not drawn) -2.07%
CC(C)CC1NC(=O)c2ccccc2-n2c1nc1ccccc1c2=O (stereo not drawn) -9.6%
Cc1ccc(S(=O)(=O)N(C)CC(=O)Oc2ccc(-c3nnco3)cc2)cc1 -21.8% [at 10 µM]
N#Cc1cc2cc3c(cc2nc1Cl)OCCO3 -12.1%
CCN(CC)C1CCN(Cc2c(C(=O)N3CCCCCCC3)nc3ccc(Cl)cn23)C1 (stereo not drawn) -11.9%
O=C(CN1CCc2cc3c(cc2C1)OCCCO3)Nc1ccccc1 17.2%
CN(C)CCCNc1cc(O)c2ncccc2c1 -6.23%
C/C=C/c1ccc([C@@H]2[C@@H](CO)N(C(C)=O)[C@@H]2CNC(=O)CC2CC2)cc1 4.22% [at 21 µM]
O=C(NCC1CC1)c1onc(CSc2ccc(F)c(F)c2)c1C(=O)NCC1CC1 10.7%
COc1cc(C)nc(N2CCC(C(=O)NCC3CCCO3)CC2)n1 (stereo not drawn) 18.9%
O=C(NCCS(=O)(=O)N1CCN(c2ccccc2)CC1)C1CC1 14.1%
O=C(CCc1nnc(Cc2c[nH]c3ccccc23)o1)NCCC1CCCCO1 (stereo not drawn) 17.1%
COc1ccc(S(=O)(=O)N2CCCCC2c2cc(C(=O)Nc3ccccc3)no2)cc1 (stereo not drawn) 23%
COC(=O)N1CCCCC1c1cc(C(=O)Nc2ccccc2Cl)no1 (stereo not drawn) -13.9%
Cc1ccc([C@H]2C[C@@H](n3cc(-c4ccc(F)cc4)nn3)[C@H](O)CN2C(=O)c2cccs2)cc1 -9.7%
CCC(=O)N1CC[C@@H]2[C@@H](CO)Nc3ccc(-c4ccc(OC)cc4)cc3[C@@H]21 -14%
O=C(NCc1ccccc1)c1ccccc1 -3.58%
O=C(O)c1ccc(CNC(=O)C2CCCN2C(=O)OCc2ccccc2)cc1 (stereo not drawn) 1.02%
Cc1ccc(OCc2nnc(SCc3cc(=O)[nH]c4ccccc34)n2-c2ccccc2)cc1 -15.6%
CO[C@@H]1CN(C)C(=O)c2ccc(NC(=O)Nc3cc(F)ccc3F)cc2OC[C@@H](C)N(C(=O)c2ccccn2)C[C@H]1C 17.2% [at 21 µM]
CC1=C(C(=O)N(C)C)CC(CC(=O)NC2CCCCC2)C(=O)N1Cc1ccc(C(C)(C)C)cc1 (stereo not drawn) 17.7%
CN(CC(=O)Nc1cccc(F)c1)C(=O)c1ccccc1CCc1ccccc1 -11.4%
C[C@H](CO)N1C[C@H](C)[C@@H](CN(C)C(=O)C2CC2)Oc2cc(C#Cc3ccccc3)ccc2S1(=O)=O -7.48%
Cc1cc(OCc2cc(C(=O)N(C)C(C)c3ccccn3)no2)cc(C)c1Cl (stereo not drawn) -3.99%
COc1cc(C)ccc1OCc1cc(C(=O)NCCN2CCCC(O)C2)no1 (stereo not drawn) 4.9%
Cc1c(C(=O)N2CCCC2)oc2ccc(Br)cc12 -4.23%
C[C@@H]1CN([C@H](C)CO)C(=O)Cc2cc(NC(=O)CCCCCC(=O)Nc3ccccc3N)ccc2O[C@@H]1CN(C)Cc1ccc(C(F)(F)F)cc1 -7.66% [at 16 µM]
Cc1ccc(S(=O)(=O)NC(=O)C2(C)CCN2C(=O)Cc2cccs2)cc1 (stereo not drawn) -2.07%
C[C@H](NC(=O)c1ncn(Cc2ccccc2)c1C(=O)N[C@@H](C)c1ccccc1)c1ccccc1 -10.4%
C[C@H](CO)N1C[C@H](C)[C@H](CN(C)C(=O)Nc2ccc(C(F)(F)F)cc2)OCCCC[C@H](C)Oc2ccc(NS(=O)(=O)c3ccc(F)cc3)cc2C1=O 7.18%
CCC(=O)N1CC[C@@H]2[C@H](CO)Nc3ccc(-c4cccc(C#N)c4)cc3[C@@H]21 22.9%
O=S(=O)(c1ccc(F)cc1)N1CC[C@@H]2[C@H]1c1cc(-c3ccc(F)cc3)ccc1N[C@@H]2CO -24%
COc1cccc(C(O)c2nc(-c3cc(F)cc(F)c3)cs2)c1 (stereo not drawn) -22.6%
CC(NC(=O)CCc1ccccc1)c1ccc2c(c1)OCO2 (stereo not drawn) 1.74%
CC(CNC(=O)Cn1ccc(NC(=O)OCc2ccccc2)nc1=O)c1ccccc1 (stereo not drawn) -2.22%
CCCCCCN1CCN(C2CN(Cc3ccc(F)cc3)S(=O)(=O)C2)CC1 (stereo not drawn) -15.2%
O=C(c1cnccn1)N1CC[C@@H]2[C@@H](CO)Nc3ccc(-c4ccccc4F)cc3[C@@H]21 -9.44% [at 21 µM]
Nc1c(-c2ccccc2)nc2ncccn12 8.46%
CCCc1cc(=O)oc2c(C)c(OCC(=O)N3C[C@H]4C[C@@H](C3)c3cccc(=O)n3C4)ccc12 -5.43%
CCOc1ccc(/C=N/NC(=O)c2ccccc2O)cc1CN1CC2CC(C1)c1cccc(=O)n1C2 (stereo not drawn) -7.87%
COc1ccc(NS(=O)(=O)c2cccs2)cn1 5.62%
COc1cccc(OC)c1Nc1nc(C)nc2c1nnn2Cc1ccccc1Cl -19.1%
